From PubChem BioAssay
Shown are actives, neighbours in structure and some others; about 28% of the full set was active somewhere.
CD11b adhes enh: CD11b/CD18-fibrinogen binding enhancement; K562 CD11b/CD18 adhesion to fibrinogen, ATPlite luminescence; activation, % at 10 µM; actives 0.07% (n = 93,000);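 active means 10 µM primary screen giving 50% or more activity, confirmed by 40% or more on retest at that dose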
Target sequence (P05107 whole entry, looked up, other chains not shown): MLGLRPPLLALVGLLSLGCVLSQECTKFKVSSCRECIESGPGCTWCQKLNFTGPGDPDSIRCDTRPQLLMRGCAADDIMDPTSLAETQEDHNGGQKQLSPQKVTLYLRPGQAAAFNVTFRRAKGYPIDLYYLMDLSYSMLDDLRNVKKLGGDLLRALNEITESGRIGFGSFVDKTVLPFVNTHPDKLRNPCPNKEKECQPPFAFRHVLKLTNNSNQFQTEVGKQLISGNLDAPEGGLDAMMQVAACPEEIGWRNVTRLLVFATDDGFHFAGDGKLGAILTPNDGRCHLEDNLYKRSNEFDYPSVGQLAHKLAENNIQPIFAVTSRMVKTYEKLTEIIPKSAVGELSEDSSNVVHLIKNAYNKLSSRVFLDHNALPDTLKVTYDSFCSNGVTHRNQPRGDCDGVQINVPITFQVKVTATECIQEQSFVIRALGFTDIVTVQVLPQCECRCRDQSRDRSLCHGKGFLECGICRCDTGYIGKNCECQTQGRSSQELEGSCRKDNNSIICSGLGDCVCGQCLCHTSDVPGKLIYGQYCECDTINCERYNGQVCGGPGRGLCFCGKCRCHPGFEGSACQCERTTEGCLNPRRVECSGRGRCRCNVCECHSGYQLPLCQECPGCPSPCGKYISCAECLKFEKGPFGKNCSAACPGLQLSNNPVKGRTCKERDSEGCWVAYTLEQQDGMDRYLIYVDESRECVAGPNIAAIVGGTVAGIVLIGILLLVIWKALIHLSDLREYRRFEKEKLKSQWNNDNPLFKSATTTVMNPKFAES
CYP2C9 activ: activators of human CYP2C9. actives 1.4% (n = 96,000). recombinant CYP2C9, luciferin-H conversion, luminescence; stronger effect = higher value; factor 1 = untreated enzyme, 0 = blocked. P11712. activation factor at 5 µM;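 active means activation factor of 2 or more for CYP2C9 at a 5 µM dose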;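 further: 0 = sulfaphenazole-blocked wells and 1 = vehicle-only wells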
CD11b adhes inh: blocks human CD11b/CD18 adhesion to fibrinogen | P05107+P11215 | K562 CD11b/CD18 adhesion to fibrinogen, ATPlite luminescence; Mn2+ added to activate the integrin | inhibition, % at 10 µM | actives 0.54% (n = 93,000) | AID 1497;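 active means primary inhibition of 50% or more at 10 µM, then 40% or more on retest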
CYP2C9 inh: blocks human cytochrome P450 2C9; CYP2C9 Supersomes, luciferin-H conversion, luminescence; inhibition, % at 5 µM; actives 20% (n = 96,000); AID 777;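 active means blocking of liver enzyme CYP2C9 beyond about 50% at 5 µM, limit read from the data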
CYP2C19 activ: cytochrome P450 2C19 (human) activation | AID 1025 | activation factor at 5 µM | 96,000 tested, under 10 active | recombinant CYP2C19, luciferin-H EGE luminescence; stronger effect = higher value; 0 = fully inhibited enzyme, 1 = untreated enzyme;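 active means activation factor of at least 2 at 5 µM in the primary screen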;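 further: 0 = wells with 2.5 mM tranylcypromine and 1 = vehicle-only wells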
CYP2C19 inh: human CYP2C19 inhibition; AID 778; CYP2C19 Supersomes, luciferin-H EGE luminescence, 30 min; P33261; inhibition, % at 5 µM; actives 21% (n = 96,000);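 active means CYP2C19 inhibition above a set limit at 5 µM in the primary screen, cut at about 50% in these data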;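 further: plate controls were negative control wells for no effect and 2.5 mM tranylcypromine positive control for full effect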
* hit, by the source's call; · = no result shown.

SMILES | CD11b adhes enh | CYP2C9 activ | CD11b adhes inh | CYP2C9 inh | CYP2C19 activ | CYP2C19 inh
COc1ccc(CNC(NC(=O)c2ccccc2)(C(F)(F)F)C(F)(F)F)cc1 | 2 | · | -3 | · | · | ·
CCC(=O)N1CCN(c2ccccc2NC(=O)c2ccc(OC)c(Cl)c2)CC1 | -3 | 0.2 | -4 | 82* | 0.3 | 74*
CCOC(=O)c1cc2occc2n1CCCN1C(=O)c2ccccc2C1=O | 2 | 0.1 | -7 | 87* | 0.8 | 21
Cc1ccc(C)c(NC(=O)CN(C)C(=O)[C@@H](NC(=O)c2ccc(C(C)(C)C)cc2)C(C)C)c1 | -2 | · | 15 | · | · | ·
CCC(=O)Nc1ccccc1C(=O)NC1CCCCC1 | -5 | 1.6 | -32 | -60 | 0.7 | 32
O=C(c1c(Cl)nc2sccn12)N1CCN(c2cccc(Cl)c2)CC1 | 0 | 0.3 | 16 | 69* | 0.2 | 83*
CCc1c(C(=O)NCc2ccccc2Cl)[nH]c(C)c1C(C)=O | -6 | 0.3 | -1 | 66* | 0.4 | 61*
COc1ccc(NC(=S)NCCc2ccc(Cl)cc2)c(OC)c1 | 0 | 0.8 | -15 | 22 | 0.1 | 86*
CCCCN(CC)Cc1ccc(CNC(=O)Nc2ccc(OCC)cc2)o1 | -3 | 0.9 | -12 | 12 | 1 | 4
c1ccc2c(N3CCCCC3)ncnc2c1 | -4 | 0.9 | 6 | 7 | 0.8 | 16
C/C=C(\C)CN1CCN(c2cc(C)ccc2C)CC1 | -3 | 0.5 | -3 | 55* | 0.2 | 82*
CCCCOc1ccc(N2C(=O)CC(N(O)c3ccccc3)C2=O)cc1 (centres undefined) | 0 | 1.1 | 1 | -5 | 1.1 | -12
CC(=O)Nc1ccc(Nc2cc(C)nc3c(-c4ccc(Cl)cc4)c(C)nn23)cc1 | 15 | · | 23 | · | · | ·
O=C(COc1ccccc1)NCc1cccs1 | -3 | 0.8 | -8 | 22 | 0.4 | 58*
O=C(Nc1ncn[nH]1)c1c(Cl)ccc(Cl)c1Cl | -4 | 1.4 | -41 | -37 | 0.1 | 88*
COCCn1c(=S)[nH]c2ccc(N(C)C)cc2c1=O | -1 | 0.7 | -1 | 32 | 0.5 | 52*
COc1cc(NC(=O)c2ccco2)ccc1NC(=O)C(C)C | 0 | 1 | -7 | -2 | 1.1 | -13
COc1cccc(-c2nc(CS(=O)CC(=O)O)c(C)o2)c1 (centres undefined) | -3 | 0.9 | -17 | 10 | 1 | -1
Cc1ccc(C2/C(=C(/O)c3ccc(Br)cc3)C(=O)C(=O)N2Cc2ccco2)o1 (centres undefined) | · | 0.3 | · | 72* | 1.1 | -13
CC1(C)CC2(CC(C)(C)NC(=O)N2)NC(=O)N1 | -3 | 1 | -8 | -4 | 1.1 | -6
CCOC(=O)N1CCN(S(=O)(=O)c2cc(Br)cnc2N)CC1 | -5 | 0.1 | -14 | 94* | 0.1 | 95*
COC(=O)c1ccc(NS(=O)(=O)c2ccc(OC)cc2)cc1 | 0 | 0.1 | -37 | 89* | 0.9 | 14
CC(=O)Nc1ccc(S(=O)(=O)N[C@H](C(=O)O)C(C)C)cc1 | -4 | 1.1 | 10 | -6 | 1 | -4
CC(=O)c1cccc(NC(=O)C2CCN(S(=O)(=O)c3ccc(F)cc3)CC2)c1 | -6 | 0.4 | -1 | 63* | 0.5 | 53*
COc1ccc(-c2c(C)oc3c(CN4CCN(CCO)CC4)c(O)ccc3c2=O)cc1OC | 6 | 1 | -17 | 2 | 1 | -1
SMILES | CD11b adhes enh | CYP2C9 activ | CD11b adhes inh | CYP2C9 inh | CYP2C19 activ | CYP2C19 inh
COc1ccc(C2CCCN2C(=O)Nc2ccccc2)cc1OC (centres undefined) | 0 | 1.4 | 2 | -37 | 0.3 | 72*
O=C(Nc1ccc(Cl)cc1C(F)(F)F)c1ccccc1Cl | 1 | · | 1 | · | · | ·
O=C(NCc1cc(C(F)(F)F)cc(C(F)(F)F)c1)C1CC(c2c(Cl)cccc2Cl)=NO1 (centres undefined) | 0 | 0.2 | -1 | 77* | 0.4 | 62*
Cc1nnc(SC(C)C(=O)Nc2ccc(Cl)cn2)n1Cc1ccccc1 (centres undefined) | 0 | 0.9 | -1 | 9 | 0.5 | 48
O=C(CN(c1ccccc1F)S(=O)(=O)c1ccccc1)N1CCCCCC1 | 3 | 1.2 | 3 | -19 | 1 | 2
Cn1c(=O)c(Oc2cc(Cl)cc(Cl)c2)nc2ccccc21 | 26 | 1 | -8 | 2 | 1 | 2
COCCNc1nc2ccccc2nc1NS(=O)(=O)c1ccc(C)cc1C | -2 | 0 | 13 | 98* | 0.8 | 24
COc1cc(C(Nc2ccc3c(c2)OCO3)C(=O)NC2CCCCC2)cc(OC)c1OC (centres undefined) | 15 | 0.7 | -37 | 28 | 0.3 | 74*
CC1(C)Cc2cccc(OCC(=O)Nc3cccnc3)c2O1 | -1 | 0.8 | -2 | 19 | 0.7 | 28
CCOC(=O)CSc1n[nH]c(NC(=O)c2cccc(C(F)(F)F)c2)n1 | · | 0.6 | · | 38 | 0.6 | 41
CC1CCc2c(sc3ncnc(NCCCOC(C)C)c23)C1 (centres undefined) | -2 | 0.1 | 8 | 89* | 0 | 98*
CC(C)SC1=NC(C)(C)C=C(/C=C/c2ccc(Cl)cc2Cl)N1 | -4 | 0.4 | -53 | 62* | 0.3 | 69*
CCCCNC(=O)C1CC(=O)N(c2ccc(OC)cc2)C1c1ccc(OC)cc1 (centres undefined) | · | 0.8 | · | 17 | 0.7 | 29
CC1C(=O)CC(c2ccco2)NC1c1ccco1 (centres undefined) | -2 | 1.1 | -7 | -8 | 0.3 | 69*
CCOc1cccc(-c2cc(-c3n[nH]c(=S)n3CC)c3ccccc3n2)c1 | 0 | 0.7 | 13 | 32 | 0.8 | 24
COc1cccc(C(=O)N2CCN(Cc3cccc(F)c3)CC2)c1 | 10 | 0.6 | -46 | 44 | 0 | 98*
O=C(NNC(=O)C1CCN(Cc2ccccc2)CC1)c1cccc(Cl)c1 | -1 | 0.8 | -2 | 17 | 0.9 | 11
CC1Cc2ccccc2N1C(=O)CSc1nnc(-c2ccc(S(=O)(=O)N3CCCC3)cc2)o1 (centres undefined) | 3 | 0.1 | -4 | 88* | 0.3 | 66*
CC(C(=O)NCc1ccccc1)N1C(=O)CN(C)C(=O)c2ccccc21 (centres undefined) | -4 | 1 | 6 | -3 | 0.7 | 30
Nc1c(C(=O)NC2CCCCC2)c2nc3ccccc3nc2n1/N=C/c1ccco1 | 0 | 0.7 | 8 | 34 | 1 | 1
Cc1cc(C)c(N2CCN(S(=O)(=O)N3CCCCCC3)CC2)c(C)c1 | -4 | 0.3 | 60 | 73* | 0.2 | 80*
CCOc1cc(CNCCc2ccc(S(N)(=O)=O)cc2)ccc1OCc1ccc(Cl)cc1 | · | 0.6 | · | 35 | 0.5 | 54*
COc1ccc(CNC(=O)Cn2nc(Cc3cccnc3)c3ccccc3c2=O)cc1 | -2 | 0.2 | -5 | 76* | 0.6 | 44
CCN1CCN(CCCNC(=O)C2CCCN(c3nnc(-n4cccc4)s3)C2)CC1 (centres undefined) | 2 | 0.8 | -18 | 19 | 0.9 | 6
COc1cc(NS(=O)(=O)c2ccc(NC(=O)/C(=C\c3ccccc3OC)NC(=O)c3ccccc3)cc2)nc(OC)n1 | 0 | 1 | 6 | 2 | 1 | 2
Cc1ccc(-c2nn(C)c(=O)c3ccccc23)cc1CNC(=O)/C=C/c1ccccc1 | 16 | 0.7 | 23 | 31 | 0.6 | 42
